From PMC7862700, “An all-to-all approach to the identification of sequence-specific readers for epigenetic DNA modifications on cytosine”

Key:
Experiment in all cases: DAPPL (digital affinity profiling via proximity ligation, sequencing); 10 mM Tris-HCl pH 7.5, 50 mM NaCl, 1 mM DTT, 4% glycerol, room temperature, 30 min; GST-TFs on glutathione beads, 16-mer random dsDNA library, 0.1% formaldehyde crosslink after washing; high values mean tight binding
FEV = molecular target: T1, FEV (Homo sapiens, UniProt Q99581 1-238); conditions: protein: recombinant; tags: N-terminal GST; dsDNA, one strand shown
T1 sequence: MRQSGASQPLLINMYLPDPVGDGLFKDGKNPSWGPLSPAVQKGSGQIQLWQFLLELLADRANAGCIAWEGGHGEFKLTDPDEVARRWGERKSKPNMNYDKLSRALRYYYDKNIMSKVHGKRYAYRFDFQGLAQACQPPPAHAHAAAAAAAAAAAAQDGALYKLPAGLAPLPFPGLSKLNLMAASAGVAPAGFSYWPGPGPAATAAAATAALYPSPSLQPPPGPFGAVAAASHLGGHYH
Summary of the method: (§1)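 GST fusions of human transcription factors were expressed in yeast and captured with glutathione beads. Once given DNA barcodes and pooled alongside a tag-only sample, they were incubated for 30 min at room temperature with 200 nmole of a random double-stranded 16-mer DNA library in Tris/NaCl/DTT/glycerol buffer, then washed, crosslinked (0.1% formaldehyde), proximity-ligated, PCR-amplified and sequenced on an Illumina NextSeq500. The binding signal of each hexamer is its read frequency for a factor divided by its frequency for the tag-only sample.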

ETV5 = ETV5 (Homo sapiens, UniProt P41161 1-510); conditions: protein: recombinant; tags: N-terminal GST; dsDNA, one strand shown
ETV5, sequence (P41161 whole entry): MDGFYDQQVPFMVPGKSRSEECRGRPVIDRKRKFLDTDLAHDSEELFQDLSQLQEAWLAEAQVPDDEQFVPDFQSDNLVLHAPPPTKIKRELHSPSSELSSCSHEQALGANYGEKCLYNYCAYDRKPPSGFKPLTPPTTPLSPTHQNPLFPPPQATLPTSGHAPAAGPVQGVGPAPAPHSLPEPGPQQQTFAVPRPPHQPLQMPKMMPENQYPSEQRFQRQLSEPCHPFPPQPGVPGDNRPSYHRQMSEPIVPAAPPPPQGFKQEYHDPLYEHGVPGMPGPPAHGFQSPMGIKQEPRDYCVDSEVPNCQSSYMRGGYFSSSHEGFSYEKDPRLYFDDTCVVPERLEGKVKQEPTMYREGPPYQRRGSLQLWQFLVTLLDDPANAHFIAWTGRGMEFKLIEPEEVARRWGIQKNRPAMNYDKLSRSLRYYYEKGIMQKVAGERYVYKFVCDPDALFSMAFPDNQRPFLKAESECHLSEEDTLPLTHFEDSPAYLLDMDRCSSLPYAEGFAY
Summary of the method: as §1

HSF1 = HSF1 (Homo sapiens, UniProt Q00613 1-529); conditions: protein: recombinant; tags: N-terminal GST; chain copies: 3; dsDNA, one strand shown
HSF1, sequence (Q00613 whole entry): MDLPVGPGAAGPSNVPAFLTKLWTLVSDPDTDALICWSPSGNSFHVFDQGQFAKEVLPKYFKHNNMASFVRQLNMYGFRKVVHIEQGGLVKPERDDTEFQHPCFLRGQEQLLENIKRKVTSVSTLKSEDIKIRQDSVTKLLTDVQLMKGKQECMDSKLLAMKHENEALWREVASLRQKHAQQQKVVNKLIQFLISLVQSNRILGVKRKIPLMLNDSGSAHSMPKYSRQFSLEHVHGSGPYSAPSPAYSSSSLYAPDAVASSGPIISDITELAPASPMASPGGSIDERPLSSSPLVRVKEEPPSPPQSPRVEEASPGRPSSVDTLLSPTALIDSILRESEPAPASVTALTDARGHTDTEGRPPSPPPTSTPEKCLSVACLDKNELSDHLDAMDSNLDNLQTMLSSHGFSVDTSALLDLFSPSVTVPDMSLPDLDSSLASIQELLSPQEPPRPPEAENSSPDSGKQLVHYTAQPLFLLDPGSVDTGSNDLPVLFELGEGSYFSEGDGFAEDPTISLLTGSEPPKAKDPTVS
Summary of the method: as §1

SPIC = molecular target: T2, SPIC (Homo sapiens, UniProt Q8N5J4 1-248); conditions: protein: recombinant; tags: N-terminal GST; dsDNA, one strand shown
T2 sequence: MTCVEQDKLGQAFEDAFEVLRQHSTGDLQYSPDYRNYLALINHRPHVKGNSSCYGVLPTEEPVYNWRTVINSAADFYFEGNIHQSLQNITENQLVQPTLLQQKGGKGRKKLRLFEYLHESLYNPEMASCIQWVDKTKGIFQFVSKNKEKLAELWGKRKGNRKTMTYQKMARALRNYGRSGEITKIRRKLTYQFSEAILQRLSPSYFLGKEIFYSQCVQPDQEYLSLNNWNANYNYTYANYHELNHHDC
Summary of the method: as §1

ELF4 = ELF4 (Homo sapiens, UniProt Q99607 1-663); conditions: protein: recombinant; tags: N-terminal GST; dsDNA, one strand shown
ELF4, sequence (Q99607 whole entry): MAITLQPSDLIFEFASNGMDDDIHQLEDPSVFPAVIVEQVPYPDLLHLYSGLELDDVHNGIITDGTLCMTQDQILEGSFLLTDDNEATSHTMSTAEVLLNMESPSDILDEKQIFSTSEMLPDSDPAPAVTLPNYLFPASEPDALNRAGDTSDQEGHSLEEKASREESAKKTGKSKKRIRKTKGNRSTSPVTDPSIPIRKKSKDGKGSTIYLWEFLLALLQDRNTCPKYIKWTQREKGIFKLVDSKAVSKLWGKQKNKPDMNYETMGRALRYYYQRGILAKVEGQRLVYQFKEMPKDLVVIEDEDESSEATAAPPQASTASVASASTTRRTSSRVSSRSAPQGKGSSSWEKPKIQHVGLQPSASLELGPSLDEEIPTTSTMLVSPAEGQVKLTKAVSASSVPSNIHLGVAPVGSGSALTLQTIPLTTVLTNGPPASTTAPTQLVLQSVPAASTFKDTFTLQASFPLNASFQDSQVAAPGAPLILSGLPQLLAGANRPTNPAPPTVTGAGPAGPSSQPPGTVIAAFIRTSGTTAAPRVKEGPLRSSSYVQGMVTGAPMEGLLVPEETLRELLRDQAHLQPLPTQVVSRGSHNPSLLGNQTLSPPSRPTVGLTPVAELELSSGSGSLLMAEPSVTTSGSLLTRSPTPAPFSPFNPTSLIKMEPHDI
Summary of the method: as §1

ELK4 = molecular target: T3, ELK4 (Homo sapiens, UniProt P28324-2 1-405); conditions: protein: recombinant; tags: N-terminal GST; dsDNA, one strand shown
T3 sequence: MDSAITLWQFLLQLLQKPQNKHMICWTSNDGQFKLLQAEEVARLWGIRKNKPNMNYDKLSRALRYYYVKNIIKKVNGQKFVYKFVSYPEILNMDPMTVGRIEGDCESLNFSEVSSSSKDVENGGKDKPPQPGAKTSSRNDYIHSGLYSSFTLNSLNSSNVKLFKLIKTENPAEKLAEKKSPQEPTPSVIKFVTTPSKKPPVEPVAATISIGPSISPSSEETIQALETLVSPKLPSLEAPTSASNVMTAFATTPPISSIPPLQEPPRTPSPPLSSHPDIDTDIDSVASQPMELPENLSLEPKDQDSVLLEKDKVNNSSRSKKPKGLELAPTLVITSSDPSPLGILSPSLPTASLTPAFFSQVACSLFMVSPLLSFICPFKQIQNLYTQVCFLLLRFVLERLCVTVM
Summary of the method: as §1

ETV2 = molecular target: T4, ETV2 (Homo sapiens, UniProt O00321 1-342); conditions: protein: recombinant; tags: N-terminal GST; dsDNA, one strand shown
T4 sequence: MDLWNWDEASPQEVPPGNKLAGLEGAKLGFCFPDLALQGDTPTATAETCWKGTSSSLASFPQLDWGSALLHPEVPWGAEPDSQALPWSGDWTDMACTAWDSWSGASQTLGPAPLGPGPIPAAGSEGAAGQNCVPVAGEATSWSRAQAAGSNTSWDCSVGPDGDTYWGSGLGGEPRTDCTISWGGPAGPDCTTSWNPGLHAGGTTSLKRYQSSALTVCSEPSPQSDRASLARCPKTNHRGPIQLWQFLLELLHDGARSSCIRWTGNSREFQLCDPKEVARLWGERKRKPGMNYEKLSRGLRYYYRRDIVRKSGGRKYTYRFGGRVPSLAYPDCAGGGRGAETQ
Summary of the method: as §1

ELF3 = molecular target: T5, ELF3 (Homo sapiens, UniProt P78545 1-371); conditions: protein: recombinant; tags: N-terminal GST; dsDNA, one strand shown
T5 sequence: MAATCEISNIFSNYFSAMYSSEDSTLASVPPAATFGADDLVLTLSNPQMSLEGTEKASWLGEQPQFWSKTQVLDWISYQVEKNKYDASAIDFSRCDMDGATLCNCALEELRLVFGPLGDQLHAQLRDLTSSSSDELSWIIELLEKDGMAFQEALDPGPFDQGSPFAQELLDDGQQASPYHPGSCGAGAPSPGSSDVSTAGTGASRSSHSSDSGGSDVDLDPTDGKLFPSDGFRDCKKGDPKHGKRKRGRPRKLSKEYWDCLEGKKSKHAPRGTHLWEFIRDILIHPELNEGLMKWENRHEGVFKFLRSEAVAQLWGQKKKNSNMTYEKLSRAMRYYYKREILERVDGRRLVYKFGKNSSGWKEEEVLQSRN
Summary of the method: as §1

CRX = CRX (Homo sapiens, UniProt O43186 1-299); conditions: protein: recombinant; tags: N-terminal GST; dsDNA, one strand shown
CRX, sequence (O43186 whole entry): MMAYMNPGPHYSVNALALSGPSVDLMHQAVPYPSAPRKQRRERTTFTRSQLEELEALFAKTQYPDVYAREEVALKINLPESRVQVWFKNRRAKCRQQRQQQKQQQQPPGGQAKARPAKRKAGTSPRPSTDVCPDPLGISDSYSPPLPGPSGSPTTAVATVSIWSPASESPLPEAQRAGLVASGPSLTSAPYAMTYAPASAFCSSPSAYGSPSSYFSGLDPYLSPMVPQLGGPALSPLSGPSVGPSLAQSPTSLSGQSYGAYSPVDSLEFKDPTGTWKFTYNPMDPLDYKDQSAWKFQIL
Summary of the method: as §1

ETV1 = ETV1 (Homo sapiens, UniProt P50549 1-477); conditions: protein: recombinant; tags: N-terminal GST; dsDNA, one strand shown
ETV1, sequence (P50549 whole entry): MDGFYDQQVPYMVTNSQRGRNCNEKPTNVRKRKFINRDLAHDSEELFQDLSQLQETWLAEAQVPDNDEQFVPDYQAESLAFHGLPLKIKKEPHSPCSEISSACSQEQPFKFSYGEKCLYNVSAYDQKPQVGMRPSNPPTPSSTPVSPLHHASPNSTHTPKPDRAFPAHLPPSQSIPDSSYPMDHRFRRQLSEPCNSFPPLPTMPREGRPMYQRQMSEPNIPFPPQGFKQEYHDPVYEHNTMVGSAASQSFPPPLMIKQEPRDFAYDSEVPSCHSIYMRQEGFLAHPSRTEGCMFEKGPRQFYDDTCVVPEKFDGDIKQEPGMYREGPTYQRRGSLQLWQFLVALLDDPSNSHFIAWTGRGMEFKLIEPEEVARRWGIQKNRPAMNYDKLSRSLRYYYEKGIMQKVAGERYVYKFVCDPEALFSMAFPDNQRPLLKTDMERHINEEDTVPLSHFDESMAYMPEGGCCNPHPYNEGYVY
Summary of the method: as §1

ERF = molecular target: T6, ERF (Homo sapiens, UniProt P50548 1-548); conditions: protein: recombinant; tags: N-terminal GST; dsDNA, one strand shown
T6 sequence: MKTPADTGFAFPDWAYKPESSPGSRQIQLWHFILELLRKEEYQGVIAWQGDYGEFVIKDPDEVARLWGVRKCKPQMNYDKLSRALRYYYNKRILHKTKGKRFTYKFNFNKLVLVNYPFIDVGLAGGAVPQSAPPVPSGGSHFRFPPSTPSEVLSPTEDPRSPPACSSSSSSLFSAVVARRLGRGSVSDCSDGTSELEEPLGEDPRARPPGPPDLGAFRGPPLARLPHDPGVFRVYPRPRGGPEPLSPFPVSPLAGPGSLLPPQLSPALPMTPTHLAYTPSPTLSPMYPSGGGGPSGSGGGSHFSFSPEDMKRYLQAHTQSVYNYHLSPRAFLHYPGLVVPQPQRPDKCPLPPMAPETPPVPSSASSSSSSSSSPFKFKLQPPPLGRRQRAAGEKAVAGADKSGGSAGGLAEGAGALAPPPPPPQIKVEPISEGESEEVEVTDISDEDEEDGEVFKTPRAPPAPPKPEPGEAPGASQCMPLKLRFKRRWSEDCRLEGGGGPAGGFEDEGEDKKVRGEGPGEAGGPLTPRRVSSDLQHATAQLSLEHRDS
Summary of the method: as §1

ETV3L = molecular target: T7, ETV3L (Homo sapiens, UniProt Q6ZN32 1-361); conditions: protein: recombinant; tags: N-terminal GST; dsDNA, one strand shown
T7 sequence: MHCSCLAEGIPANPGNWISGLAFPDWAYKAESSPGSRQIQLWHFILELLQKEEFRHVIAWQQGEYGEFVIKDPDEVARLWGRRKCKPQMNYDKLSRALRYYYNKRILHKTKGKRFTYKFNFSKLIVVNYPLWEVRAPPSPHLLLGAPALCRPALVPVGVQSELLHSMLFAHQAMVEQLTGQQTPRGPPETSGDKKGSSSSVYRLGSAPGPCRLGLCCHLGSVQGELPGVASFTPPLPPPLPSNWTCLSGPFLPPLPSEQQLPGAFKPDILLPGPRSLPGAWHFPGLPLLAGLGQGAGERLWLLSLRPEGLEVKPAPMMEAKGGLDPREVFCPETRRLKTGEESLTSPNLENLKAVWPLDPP
Summary of the method: as §1

ETS2 = molecular target: T8, ETS2 (Homo sapiens, UniProt P15036 1-469); conditions: protein: recombinant; tags: N-terminal GST; dsDNA, one strand shown
T8 sequence: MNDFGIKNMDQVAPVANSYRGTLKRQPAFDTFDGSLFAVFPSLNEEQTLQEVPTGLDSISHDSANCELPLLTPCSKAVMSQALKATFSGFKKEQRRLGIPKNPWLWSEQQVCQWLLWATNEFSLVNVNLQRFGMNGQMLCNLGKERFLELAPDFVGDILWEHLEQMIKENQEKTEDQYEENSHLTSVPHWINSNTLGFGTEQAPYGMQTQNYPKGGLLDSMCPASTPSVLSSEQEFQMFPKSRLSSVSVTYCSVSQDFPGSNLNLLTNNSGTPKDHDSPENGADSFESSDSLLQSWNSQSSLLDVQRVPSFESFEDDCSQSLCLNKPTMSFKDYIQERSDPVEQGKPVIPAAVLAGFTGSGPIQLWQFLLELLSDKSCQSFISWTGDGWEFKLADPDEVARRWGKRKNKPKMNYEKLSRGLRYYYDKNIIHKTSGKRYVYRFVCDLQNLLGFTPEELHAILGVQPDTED
Summary of the method: as §1

SPDEF = molecular target: T9, SPDEF (Homo sapiens, UniProt O95238 1-335); conditions: protein: recombinant; tags: N-terminal GST; dsDNA, one strand shown
T9 sequence: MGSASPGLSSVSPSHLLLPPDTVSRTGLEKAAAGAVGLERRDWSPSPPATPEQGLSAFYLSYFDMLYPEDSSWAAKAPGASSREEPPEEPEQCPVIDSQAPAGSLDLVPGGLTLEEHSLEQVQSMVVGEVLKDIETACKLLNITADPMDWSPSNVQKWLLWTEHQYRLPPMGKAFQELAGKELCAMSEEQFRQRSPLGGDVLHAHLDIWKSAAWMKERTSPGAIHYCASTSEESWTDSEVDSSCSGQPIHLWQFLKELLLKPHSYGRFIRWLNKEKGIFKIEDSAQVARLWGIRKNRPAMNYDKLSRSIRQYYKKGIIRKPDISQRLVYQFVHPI
Summary of the method: as §1

ETV7 = molecular target: T10, ETV7 (Homo sapiens, UniProt Q9Y603 1-341); conditions: protein: recombinant; tags: N-terminal GST; dsDNA, one strand shown
T10 sequence: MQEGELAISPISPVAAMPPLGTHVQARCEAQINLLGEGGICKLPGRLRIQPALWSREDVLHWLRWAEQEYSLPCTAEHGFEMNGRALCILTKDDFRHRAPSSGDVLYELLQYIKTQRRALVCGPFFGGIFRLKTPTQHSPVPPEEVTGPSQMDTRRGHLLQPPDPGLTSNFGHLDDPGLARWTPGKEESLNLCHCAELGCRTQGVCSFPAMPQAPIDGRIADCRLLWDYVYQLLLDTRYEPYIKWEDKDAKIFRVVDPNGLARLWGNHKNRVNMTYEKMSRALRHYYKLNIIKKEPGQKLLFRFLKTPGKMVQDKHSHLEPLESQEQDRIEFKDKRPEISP
Summary of the method: as §1

ELF5 = molecular target: T11, ELF5 (Homo sapiens, UniProt Q9UKW6-2 1-255); conditions: protein: recombinant; tags: N-terminal GST; dsDNA, one strand shown
T11 sequence: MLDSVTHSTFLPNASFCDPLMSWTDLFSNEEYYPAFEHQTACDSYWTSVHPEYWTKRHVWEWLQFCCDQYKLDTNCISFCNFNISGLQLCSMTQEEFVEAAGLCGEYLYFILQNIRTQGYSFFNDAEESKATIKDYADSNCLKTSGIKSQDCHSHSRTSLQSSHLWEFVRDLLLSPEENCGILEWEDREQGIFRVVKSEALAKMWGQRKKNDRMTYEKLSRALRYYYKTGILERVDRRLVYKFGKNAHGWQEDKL
Summary of the method: as §1

ETV3 = molecular target: T12, ETV3 (Homo sapiens, UniProt P41162-2 1-143); conditions: protein: recombinant; tags: N-terminal GST; dsDNA, one strand shown
T12 sequence: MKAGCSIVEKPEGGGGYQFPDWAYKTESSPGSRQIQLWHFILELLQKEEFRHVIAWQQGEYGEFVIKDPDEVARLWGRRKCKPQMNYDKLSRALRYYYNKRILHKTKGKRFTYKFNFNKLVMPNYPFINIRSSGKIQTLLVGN
Summary of the method: as §1

ETV6 = ETV6 (Homo sapiens, UniProt P41212 1-452); conditions: protein: recombinant; tags: N-terminal GST; dsDNA, one strand shown
ETV6, sequence (P41212 whole entry): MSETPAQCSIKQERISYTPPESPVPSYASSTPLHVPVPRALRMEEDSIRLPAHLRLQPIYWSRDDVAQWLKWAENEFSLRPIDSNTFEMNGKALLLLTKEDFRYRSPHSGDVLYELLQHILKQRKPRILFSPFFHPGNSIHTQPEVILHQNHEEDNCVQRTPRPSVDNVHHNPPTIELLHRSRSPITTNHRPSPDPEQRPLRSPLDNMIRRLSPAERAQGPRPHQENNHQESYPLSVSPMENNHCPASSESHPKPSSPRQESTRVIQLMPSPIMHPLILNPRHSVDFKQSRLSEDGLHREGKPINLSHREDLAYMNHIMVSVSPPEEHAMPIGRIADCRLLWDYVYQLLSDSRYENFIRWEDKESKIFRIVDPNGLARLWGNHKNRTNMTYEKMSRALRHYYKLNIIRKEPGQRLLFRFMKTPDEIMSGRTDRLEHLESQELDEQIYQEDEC
Summary of the method: as §1

In the case of GCACTA, the binding signal (FEV) is reported as 1.19 fold enrichment (6-mer frequency, TF over GST control), the binding signal (ETV5) is reported as 1.13 fold enrichment (6-mer frequency, TF over GST control) and the binding signal (HSF1) is reported as 1.11 fold enrichment (6-mer frequency, TF over GST control). For the same sequence, the binding signal (SPIC) was 1.12 fold enrichment (6-mer frequency, TF over GST control), the binding signal (ELF4) was 1.27 fold enrichment (6-mer frequency, TF over GST control) and the binding signal (ELK4) was 1.13 fold enrichment (6-mer frequency, TF over GST control). The binding signal (ETV2) was 1.22 fold enrichment (6-mer frequency, TF over GST control), the binding signal (ELF3) was 1.29 fold enrichment (6-mer frequency, TF over GST control) and the binding signal (CRX) was 1.17 fold enrichment (6-mer frequency, TF over GST control). The binding signal (ETV1) was 1.15 fold enrichment (6-mer frequency, TF over GST control), the binding signal (ERF) was 1.19 fold enrichment (6-mer frequency, TF over GST control) and the binding signal (ETV3L) was 1.23 fold enrichment (6-mer frequency, TF over GST control). For the same sequence, the binding signal (ETS2) was 1.21 fold enrichment (6-mer frequency, TF over GST control), the binding signal (SPDEF) was 1.16 fold enrichment (6-mer frequency, TF over GST control) and the binding signal (ETV7) was 1.2 fold enrichment (6-mer frequency, TF over GST control). For the same sequence, the binding signal (ELF5) was 1.1 fold enrichment (6-mer frequency, TF over GST control), the binding signal (ETV3) was 1.22 fold enrichment (6-mer frequency, TF over GST control) and the binding signal (ETV6) was 1.09 fold enrichment (6-mer frequency, TF over GST control).
